This note sets out measurements from PubChem BioAssay (NCI).

The panel holds about 79,000 compounds, 15% with a hit somewhere; the sample as a whole holds those more often. The source made the active and inactive calls. No stated cut-off is given here; in the data, active means growth inhibition above about 70%; inactive means the rest.

This test in a line: NCI Yeast Anticancer Drug Screen. Data for the sgs1 mgt1 strain (AID 161).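 Further: 0% = growth of cultures given vehicle only.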 Conditions: S. cerevisiae sgs1 mgt1 strain, at 50.0 µM, active compounds read high. Here is the method: Growth inhibition of yeast strains with defined genetic alterations is measured as a screen for potential anti-cancer activity. Selected strains with alterations in DNA damage repair or cell cycle control were exposed to compounds and growth inhibition was measured relative to vehicle treated controls. The strain used in this assay is sgs1 mgt1
Take `CCCN(CCC)CC(O)CN(CCC)CCC`: the growth inhibition was -21.6% (inactive).
Under `NNC(=S)NC1CCCCC1` stands 29.8% (inactive); under `O=C(O)C(O)c1ccc(Cl)cc1Cl` (stereo not given), 10.9% (inactive).
In the case of `O=C(O)c1ccncc1C(=O)O` it was -17.1% (inactive); in that of `CC(C)(O)C12CC3CC(CC(C3)C1)C2`, 8.35% (inactive); in that of `COC(=O)c1sc(N2CCCC2)nc1N`, 6.4% (inactive).
For `CC1CCC2C(C)C3C(CC4C5CC=C6CC(O)CCC6(C)C5CCC43COC(=O)c3ccccc3)N2C1` (stereo not given), the growth inhibition was 55.8% (inactive).
In the case of `COC(=O)C1C(COS(C)(=O)=O)ON2CCC(OC)(OC)C12` (stereo not given) it was 17.8% (inactive); in that of `CCn1c(=O)c(C(=O)O)c(Cl)c2cc3c(cc21)OCO3`, 17.5% (inactive).
Turning to `COc1cccc2c1C(CO)N1C(C#N)C3CC(C(=O)O)C(C1C2)N3C` (stereo not given), the growth inhibition is -28.3% (inactive).
Under `Cc1cn(C2CC(OC(=O)C(Cc3ccccc3)NC(=O)OCc3ccccc3)C(COC(=O)C(Cc3ccccc3)NC(=O)OCc3ccccc3)O2)c(=O)[nH]c1=O` (stereo not given) stands -13.3% (inactive); under `COc1cc2c(cc1OC)C1CC(CC(N)=O)(C(N)=O)CCN1CC2` (stereo not given), 14.6% (inactive); under `CN(C)C(=O)Sc1ccc(N(C)C)cc1`, -11.3% (inactive).
In the case of `CC(=O)N(C(=O)CC(=O)N1N=C(C)C(N=Nc2cccc([N+](=O)[O-])c2)C1=O)c1ccc(Cl)cc1` (stereo not given) it was -5.9% (inactive).
In the case of `C/C(=N/O)c1cccc([N+](=O)[O-])c1` it was -4.95% (inactive); in that of `C[N+](C)(CCCN1C(=O)c2cccc3c(Br)ccc(c23)C1=O)Cc1ccc(Cl)c(Cl)c1`, 98.3% (active); in that of `CC(=Nc1ccc(Cl)cc1)c1ccncc1`, -14.8% (inactive).
For the compound `COC(=O)CCc1onc(Br)c1CCl`, the growth inhibition was -7.55% (inactive).
As to `C/C=C/C1OCC(C)(C)CO1`, the growth inhibition is -12.9% (inactive).
In the case of `COc1cc([N+](=O)[O-])c(F)cc1F` it was -0.05% (inactive); in that of `CCCC=Nc1ccccc1`, 14.5% (inactive).
`O=C(Nc1nc(C23CC4CC(CC(C4)C2)C3)cs1)c1cc2ccc(O)cc2oc1=O`: the growth inhibition was 3.55% (inactive).
In the case of `Cc1ccc2cccc(N)c2n1` it was -8% (inactive); in that of `Cc1ccccc1OCC(O)COC(=O)CCS(=O)(=O)O` (stereo not given), -7.85% (inactive).
In the case of `O=C(Nc1ccn(CCI)c(=O)n1)c1ccccc1` it was 10.1% (inactive); in that of `COc1cc(N=Nc2c(Cl)cc([N+](=O)[O-])cc2Cl)c(OC)cc1N=Nc1ccc(N)nc1N`, 7.05% (inactive); in that of `COC(=O)CNC(=O)Nc1cc(N2C(=O)ON3C2C(C)(C)N(O)C3(C)C)ccc1C` (stereo not given), 16.9% (inactive).
With `CCOC(=O)C1(C)Sc2ccccc2N=C1c1ccccc1` (stereo not given), the growth inhibition is 45.5% (inactive).
Under `O=C1CC2C=CC(O)C(C1)C2` (stereo not given) stands -30.6% (inactive); under `COc1ccc(/C=C/C(=N\NC(=O)c2ccccc2)c2sc(Nc3ccc([N+](=O)[O-])cc3)nc2C)cc1OC`, 11.1% (inactive).
In the case of `COC(=O)[C@@H]1[C@H](O)CC[C@H]2[C@@]1(C)CC[C@@H](C)[C@]2(COC(C)=O)CC(=O)c1ccoc1` it was -37% (inactive); in that of `O=[N+]([O-])c1ccc2c(c1)/C(=N/O)CCC2`, 1.05% (inactive).
As to `CC(=O)OCCOCNC(=S)NCc1ccco1`, the growth inhibition was -40% (inactive).
Under `CN(C)CC(CN(C)C)C(=O)C(C)(C)C` stands 22.7% (inactive).
Under `CC1CCCC(C)C1O` (stereo not given) stands -13.9% (inactive); under `O=c1[nH]c(N2CCN(c3ccccc3)CC2)nc2cc3ccccc3cc12`, -13.6% (inactive).
Take `CC1(C)CC(=O)OC/C=C\CC(Cc2ccccc2)C(=O)C1` (stereo not given): the growth inhibition was -12.3% (inactive).
In the case of `Cc1cc2nc(CC(O)c3nc4cc(C)c(C)cc4[nH]3)[nH]c2cc1C` (stereo not given) it was -5.1% (inactive); in that of `CCN(CC)c1nc(Cl)nc(C(N)=O)c1N`, -10.4% (inactive); in that of `N#C/C(=C\NC(=S)Nc1ccc(S(=O)(=O)Nc2nccs2)cc1)C(=O)c1ccc2ccccc2c1`, 14.3% (inactive).
